# Data reported in PMC11062922 (Nature Chemical Biology, 2023).
# Where two headings read alike, the source gives them in different places.
# Assays:
# Details in all cases: read-out: apparent Kd, n = 1
# [1] = system: ACVR1
# [2] = system: CLK1
# [3] = system: MAP2K1
# [4] = compound concentrations:100 nM and 1000 nM (sheet 'Lestaurtinib' of Supplementary Table 1),run:Lestaurtinib_02422_R1,Plate:MR006
# [5] = compound concentrations:100 nM and 1000 nM (sheet 'Lestaurtinib' of Supplementary Table 1),run:Lestaurtinib_02443_R3,Plate:MR009
# [6] = compound concentrations:100 nM and 1000 nM (sheet 'Lestaurtinib' of Supplementary Table 1),run:Lestaurtinib_02572_R1,Plate:MR015
# [7] = compound concentrations:100 nM and 1000 nM (sheet 'Lestaurtinib' of Supplementary Table 1),run:Lestaurtinib_02577_R1,Plate:MR016
# [8] = compound concentrations:100 nM and 1000 nM (sheet 'Lestaurtinib' of Supplementary Table 1),run:Lestaurtinib_02577_R3,Plate:MR016
# [9] = compound concentrations:100 nM and 1000 nM (sheet 'Lestaurtinib' of Supplementary Table 1),run:Lestaurtinib_02584_R3,Plate:MR017
# [10] = compound concentrations:100 nM and 1000 nM (sheet 'Lestaurtinib' of Supplementary Table 1),run:Lestaurtinib_02748_R1,Plate:MR024
# [11] = compound concentrations:100 nM and 1000 nM (sheet 'Lestaurtinib' of Supplementary Table 1),run:Lestaurtinib_02766_R3,Plate:MR027
# [12] = compound concentrations:100 nM and 1000 nM (sheet 'Lestaurtinib' of Supplementary Table 1),run:Lestaurtinib_02896_R1,Plate:MR030
# [13] = compound concentrations:100 nM and 1000 nM (sheet 'Lestaurtinib' of Supplementary Table 1),run:Lestaurtinib_02367_R2,Plate:MR003
# [14] = compound concentrations:100 nM and 1000 nM (sheet 'Lestaurtinib' of Supplementary Table 1),run:Lestaurtinib_02438_R3,Plate:MR008
# [15] = compound concentrations:100 nM and 1000 nM (sheet 'Lestaurtinib' of Supplementary Table 1),run:Lestaurtinib_02443_R1,Plate:MR009
# [16] = compound concentrations:100 nM and 1000 nM (sheet 'Lestaurtinib' of Supplementary Table 1),run:Lestaurtinib_02443_R2,Plate:MR009
# [17] = compound concentrations:100 nM and 1000 nM (sheet 'Lestaurtinib' of Supplementary Table 1),run:Lestaurtinib_02473_R1,Plate:MR010
# [18] = compound concentrations:100 nM and 1000 nM (sheet 'Lestaurtinib' of Supplementary Table 1),run:Lestaurtinib_02473_R2,Plate:MR010
# [19] = compound concentrations:100 nM and 1000 nM (sheet 'Lestaurtinib' of Supplementary Table 1),run:Lestaurtinib_02566_R1,Plate:MR014
# [20] = compound concentrations:100 nM and 1000 nM (sheet 'Lestaurtinib' of Supplementary Table 1),run:Lestaurtinib_02724_R2,Plate:MR021
# [21] = compound concentrations:100 nM and 1000 nM (sheet 'Lestaurtinib' of Supplementary Table 1),run:Lestaurtinib_02724_R3,Plate:MR021
# [22] = compound concentrations:100 nM and 1000 nM (sheet 'Lestaurtinib' of Supplementary Table 1),run:Lestaurtinib_02741_R1,Plate:MR023
substance,measurement,setting,value
Lestaurtinib,potency estimated from few doses,"[1]; compound concentrations:100 nM and 1000 nM (sheet 'Lestaurtinib' of Supplementary Table 1),run:Lestaurtinib_02339_R2,Plate:MR001",1510 nM
same,potency estimated from few doses,"[1]; compound concentrations:100 nM and 1000 nM (sheet 'Lestaurtinib' of Supplementary Table 1),run:Lestaurtinib_02407_R1,Plate:MR005",1540 nM
same,potency estimated from few doses,[1]; [4],1350 nM
same,potency estimated from few doses,[1]; [5],946 nM
same,potency estimated from few doses,"[1]; compound concentrations:100 nM and 1000 nM (sheet 'Lestaurtinib' of Supplementary Table 1),run:Lestaurtinib_02473_R3,Plate:MR010",958 nM
same,potency estimated from few doses,[1]; [6],671 nM
same,potency estimated from few doses,[1]; [7],1530 nM
same,potency estimated from few doses,[1]; [8],1360 nM
same,potency estimated from few doses,[1]; [9],1580 nM
same,potency estimated from few doses,[1]; [10],1460 nM
same,potency estimated from few doses,[1]; [11],1420 nM
same,potency estimated from few doses,[1]; [12],1240 nM
same,potency estimated from few doses,"[2]; compound concentrations:100 nM and 1000 nM (sheet 'Lestaurtinib' of Supplementary Table 1),run:Lestaurtinib_02364_R1,Plate:MR002",130 nM
same,potency estimated from few doses,"[2]; compound concentrations:100 nM and 1000 nM (sheet 'Lestaurtinib' of Supplementary Table 1),run:Lestaurtinib_02364_R3,Plate:MR002",175 nM
same,potency estimated from few doses,[2]; [13],153 nM
same,potency estimated from few doses,"[2]; compound concentrations:100 nM and 1000 nM (sheet 'Lestaurtinib' of Supplementary Table 1),run:Lestaurtinib_02367_R3,Plate:MR003",240 nM
same,potency estimated from few doses,"[2]; compound concentrations:100 nM and 1000 nM (sheet 'Lestaurtinib' of Supplementary Table 1),run:Lestaurtinib_02407_R3,Plate:MR005",176 nM
same,potency estimated from few doses,[2]; [4],88.2 nM
same,potency estimated from few doses,"[2]; compound concentrations:100 nM and 1000 nM (sheet 'Lestaurtinib' of Supplementary Table 1),run:Lestaurtinib_02422_R2,Plate:MR006",4.49 nM
same,potency estimated from few doses,"[2]; compound concentrations:100 nM and 1000 nM (sheet 'Lestaurtinib' of Supplementary Table 1),run:Lestaurtinib_02422_R3,Plate:MR006",115 nM
same,potency estimated from few doses,"[2]; compound concentrations:100 nM and 1000 nM (sheet 'Lestaurtinib' of Supplementary Table 1),run:Lestaurtinib_02437_R1,Plate:MR007",132 nM
same,potency estimated from few doses,"[2]; compound concentrations:100 nM and 1000 nM (sheet 'Lestaurtinib' of Supplementary Table 1),run:Lestaurtinib_02437_R2,Plate:MR007",160 nM
same,potency estimated from few doses,[2]; [14],124 nM
same,potency estimated from few doses,[2]; [15],154 nM
same,potency estimated from few doses,[2]; [16],115 nM
same,potency estimated from few doses,[2]; [5],133 nM
same,potency estimated from few doses,[2]; [17],93.7 nM
same,potency estimated from few doses,[2]; [18],131 nM
same,potency estimated from few doses,"[2]; compound concentrations:100 nM and 1000 nM (sheet 'Lestaurtinib' of Supplementary Table 1),run:Lestaurtinib_02482_R3,Plate:MR011",170 nM
same,potency estimated from few doses,"[2]; compound concentrations:100 nM and 1000 nM (sheet 'Lestaurtinib' of Supplementary Table 1),run:Lestaurtinib_02487_R2,Plate:MR012",196 nM
same,potency estimated from few doses,"[2]; compound concentrations:100 nM and 1000 nM (sheet 'Lestaurtinib' of Supplementary Table 1),run:Lestaurtinib_02496_R3,Plate:MR013",84.6 nM
same,potency estimated from few doses,[2]; [19],131 nM
same,potency estimated from few doses,"[2]; compound concentrations:100 nM and 1000 nM (sheet 'Lestaurtinib' of Supplementary Table 1),run:Lestaurtinib_02566_R3,Plate:MR014",151 nM
same,potency estimated from few doses,[2]; [6],130 nM
same,potency estimated from few doses,"[2]; compound concentrations:100 nM and 1000 nM (sheet 'Lestaurtinib' of Supplementary Table 1),run:Lestaurtinib_02572_R2,Plate:MR015",137 nM
same,potency estimated from few doses,[2]; [7],206 nM
same,potency estimated from few doses,[2]; [9],202 nM
same,potency estimated from few doses,"[2]; compound concentrations:100 nM and 1000 nM (sheet 'Lestaurtinib' of Supplementary Table 1),run:Lestaurtinib_02601_R2,Plate:MR018",232 nM
same,potency estimated from few doses,"[2]; compound concentrations:100 nM and 1000 nM (sheet 'Lestaurtinib' of Supplementary Table 1),run:Lestaurtinib_02606_R2,Plate:MR019",69.6 nM
same,potency estimated from few doses,"[2]; compound concentrations:100 nM and 1000 nM (sheet 'Lestaurtinib' of Supplementary Table 1),run:Lestaurtinib_02606_R3,Plate:MR019",167 nM
same,potency estimated from few doses,"[2]; compound concentrations:100 nM and 1000 nM (sheet 'Lestaurtinib' of Supplementary Table 1),run:Lestaurtinib_02624_R1,Plate:MR020",235 nM
same,potency estimated from few doses,"[2]; compound concentrations:100 nM and 1000 nM (sheet 'Lestaurtinib' of Supplementary Table 1),run:Lestaurtinib_02624_R2,Plate:MR020",113 nM
same,potency estimated from few doses,"[2]; compound concentrations:100 nM and 1000 nM (sheet 'Lestaurtinib' of Supplementary Table 1),run:Lestaurtinib_02624_R3,Plate:MR020",160 nM
same,potency estimated from few doses,[2]; [20],179 nM
same,potency estimated from few doses,[2]; [21],163 nM
same,potency estimated from few doses,[2]; [22],211 nM
same,potency estimated from few doses,[2]; [10],237 nM
same,potency estimated from few doses,"[2]; compound concentrations:100 nM and 1000 nM (sheet 'Lestaurtinib' of Supplementary Table 1),run:Lestaurtinib_02752_R1,Plate:MR025",146 nM
same,potency estimated from few doses,"[2]; compound concentrations:100 nM and 1000 nM (sheet 'Lestaurtinib' of Supplementary Table 1),run:Lestaurtinib_02765_R1,Plate:MR026",278 nM
same,potency estimated from few doses,"[2]; compound concentrations:100 nM and 1000 nM (sheet 'Lestaurtinib' of Supplementary Table 1),run:Lestaurtinib_02765_R3,Plate:MR026",244 nM
same,potency estimated from few doses,"[2]; compound concentrations:100 nM and 1000 nM (sheet 'Lestaurtinib' of Supplementary Table 1),run:Lestaurtinib_02766_R1,Plate:MR027",143 nM
same,potency estimated from few doses,[2]; [11],154 nM
same,potency estimated from few doses,"[2]; compound concentrations:100 nM and 1000 nM (sheet 'Lestaurtinib' of Supplementary Table 1),run:Lestaurtinib_02768_R2,Plate:MR028",141 nM
same,potency estimated from few doses,"[2]; compound concentrations:100 nM and 1000 nM (sheet 'Lestaurtinib' of Supplementary Table 1),run:Lestaurtinib_02768_R3,Plate:MR028",135 nM
same,potency estimated from few doses,"[2]; compound concentrations:100 nM and 1000 nM (sheet 'Lestaurtinib' of Supplementary Table 1),run:Lestaurtinib_02795_R1,Plate:MR022",93.8 nM
same,potency estimated from few doses,"[2]; compound concentrations:100 nM and 1000 nM (sheet 'Lestaurtinib' of Supplementary Table 1),run:Lestaurtinib_02802_R3,Plate:MR029",22.2 nM
same,potency estimated from few doses,[2]; [12],136 nM
same,potency estimated from few doses,"[2]; compound concentrations:100 nM and 1000 nM (sheet 'Lestaurtinib' of Supplementary Table 1),run:Lestaurtinib_02896_R2,Plate:MR030",82.8 nM
same,potency estimated from few doses,"[2]; compound concentrations:100 nM and 1000 nM (sheet 'Lestaurtinib' of Supplementary Table 1),run:Lestaurtinib_03172_R3,Plate:MR031",134 nM
same,potency estimated from few doses,"[2]; compound concentrations:100 nM and 1000 nM (sheet 'Lestaurtinib' of Supplementary Table 1),run:Lestaurtinib_03252_R1,Plate:MR032",130 nM
same,potency estimated from few doses,"[2]; compound concentrations:100 nM and 1000 nM (sheet 'Lestaurtinib' of Supplementary Table 1),run:Lestaurtinib_03252_R2,Plate:MR032",25.4 nM
same,potency estimated from few doses,"[2]; compound concentrations:100 nM and 1000 nM (sheet 'Lestaurtinib' of Supplementary Table 1),run:Lestaurtinib_03260_R2,Plate:MR033",248 nM
same,potency estimated from few doses,"[3]; compound concentrations:100 nM and 1000 nM (sheet 'Lestaurtinib' of Supplementary Table 1),run:Lestaurtinib_02339_R1,Plate:MR001",2070 nM
same,potency estimated from few doses,"[3]; compound concentrations:100 nM and 1000 nM (sheet 'Lestaurtinib' of Supplementary Table 1),run:Lestaurtinib_02367_R1,Plate:MR003",825 nM
same,potency estimated from few doses,[3]; [13],1420 nM
same,potency estimated from few doses,"[3]; compound concentrations:100 nM and 1000 nM (sheet 'Lestaurtinib' of Supplementary Table 1),run:Lestaurtinib_02381_R1,Plate:MR004",579 nM
same,potency estimated from few doses,"[3]; compound concentrations:100 nM and 1000 nM (sheet 'Lestaurtinib' of Supplementary Table 1),run:Lestaurtinib_02381_R2,Plate:MR004",1760 nM
same,potency estimated from few doses,"[3]; compound concentrations:100 nM and 1000 nM (sheet 'Lestaurtinib' of Supplementary Table 1),run:Lestaurtinib_02381_R3,Plate:MR004",2000 nM
same,potency estimated from few doses,[3]; [4],1620 nM
same,potency estimated from few doses,"[3]; compound concentrations:100 nM and 1000 nM (sheet 'Lestaurtinib' of Supplementary Table 1),run:Lestaurtinib_02438_R2,Plate:MR008",1630 nM
same,potency estimated from few doses,[3]; [14],1400 nM
same,potency estimated from few doses,[3]; [15],1540 nM
same,potency estimated from few doses,[3]; [16],1360 nM
same,potency estimated from few doses,[3]; [17],1690 nM
same,potency estimated from few doses,[3]; [18],1430 nM
same,potency estimated from few doses,[3]; [19],656 nM
same,potency estimated from few doses,[3]; [6],1430 nM
same,potency estimated from few doses,[3]; [8],1750 nM
same,potency estimated from few doses,"[3]; compound concentrations:100 nM and 1000 nM (sheet 'Lestaurtinib' of Supplementary Table 1),run:Lestaurtinib_02584_R2,Plate:MR017",1720 nM
same,potency estimated from few doses,[3]; [9],1990 nM
same,potency estimated from few doses,"[3]; compound concentrations:100 nM and 1000 nM (sheet 'Lestaurtinib' of Supplementary Table 1),run:Lestaurtinib_02601_R1,Plate:MR018",876 nM
same,potency estimated from few doses,"[3]; compound concentrations:100 nM and 1000 nM (sheet 'Lestaurtinib' of Supplementary Table 1),run:Lestaurtinib_02606_R1,Plate:MR019",884 nM
same,potency estimated from few doses,"[3]; compound concentrations:100 nM and 1000 nM (sheet 'Lestaurtinib' of Supplementary Table 1),run:Lestaurtinib_02724_R1,Plate:MR021",1600 nM
same,potency estimated from few doses,[3]; [20],2070 nM
same,potency estimated from few doses,[3]; [21],1610 nM
same,potency estimated from few doses,[3]; [22],2060 nM
